Test results published in PubChem BioAssay AID1159580 (chemical genetic matrix, 2015).
Several values for one entry are separate records, joined by “and”; a condition that tells them apart may be missing. Equal values may be shown once. Screen size: about 5,500 compounds; about 2,000 (36%) were called active. Inconclusive results (about 18%) are left out. Cut-off read from the data, not from the text of the source: active = normalized growth mostly below about 0.91 (no sharp cut-off); inconclusive = no clear call, values can overlap the other calls; inactive = mostly above about 0.92. This is one part of the list.

Assay: chemical genetic growth profiling, strain panel (AID 1159580);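 note: tested at 20 µM; growth read once vehicle control cultures reached saturation at 30 °C; 1 = growth at the plate median or of vehicle wells; lower values mean less growth of the strain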
Conditions: S. cerevisiae deletion strains, growth OD

Measured: normalized growth

CC12CCC(CC1)C(C)(C)O2
inactive: locus YAL013W, strain DEP1, hits give low values 1 | locus YAL021C, strain ccr4, hits give low values 0.963 | locus YAL026C, strain drs2, hits give low values 0.973 | locus YAL030W, strain snc1, hits give low values 0.998 | locus YBL061C, strain skt5, hits give low values 0.967 | locus YBR009C, strain hhf1, hits give low values 0.994 | locus YBR021W, strain FUR4, hits give low values 1.02 | locus YBR023C, strain chs3, hits give low values 0.974 | locus YBR171W, strain sec66, hits give low values 0.966 | locus YBR229C, strain ROT2, hits give low values 1 | locus YBR231C, strain swc5, hits give low values 1.02 | locus YBR279W, strain paf1, hits give low values 0.988 | locus YCL011C, strain gbp2, hits give low values 0.974 | locus YCL016C, strain dcc1, hits give low values 0.986 | locus YCL029C, strain bik1, hits give low values 1.01 | locus YCL061C, strain MRC1, hits give low values 0.968 | locus YCL069W, strain vba3, hits give low values 0.977 | locus YCR088W, strain abp1, hits give low values 0.985 | locus YDL005C, strain med2, hits give low values 0.975 | locus YDL035C, strain GPR1, hits give low values 0.999 | locus YDL040C, strain nat1, hits give low values 0.997 | locus YDL074C, strain BRE1, hits give low values 1.02 | locus YDL101C, strain DUN1, hits give low values 1 | locus YDL185W, strain tfp1, hits give low values 1.01 | locus YDL192W, strain arf1, hits give low values 1.02 | locus YDR001C, strain nth1, hits give low values 0.995 | locus YDR069C, strain doa4, hits give low values 0.966 | locus YDR101C, strain arx1, hits give low values 0.996 | locus YDR137W, strain rgp1, hits give low values 1.04 | locus YDR150W, strain NUM1, hits give low values 1 | locus YDR159W, strain sac3, hits give low values 1.01 | locus YDR162C, strain NBP2, hits give low values 0.978 | locus YDR195W, strain ref2 0.982 | locus YDR297W, strain sur2, hits give low values 0.985 | locus YDR318W, strain mcm21, hits give low values 1.02 | locus YDR334W, strain swr1, hits give low values 0.974 | locus YDR335W, strain msn5, hits give low values 0.985 | locus YDR388W, hits give low values 1.02 | locus YDR392W, strain spt3, hits give low values 0.935 | locus YDR502C, strain sam2, hits give low values 1.01 | locus YEL003W, strain gim4, hits give low values 0.989 | locus YEL037C, strain rad23, hits give low values 0.97 | locus YEL061C, strain CIN8 (second series), hits give low values 0.98 | locus YEL061C, strain CIN8, hits give low values 1 | locus YER015W, strain faa2, hits give low values 0.979 | locus YER016W, strain bim1, hits give low values 0.992 | locus YER110C, hits give low values 1.02 | locus YER111C, strain swi4, hits give low values 0.97 | locus YER155C, strain BEM2 (second series), hits give low values 0.977 | locus YER155C, strain BEM2, hits give low values 1.01 | locus YER167W, strain BCK2, hits give low values 1 | locus YFR010W, strain ubp6, hits give low values 0.967 | locus YGL078C, strain dbp3, hits give low values 1.03 | locus YGL086W, strain mad1, hits give low values 0.986 | locus YGL167C, strain pmr1, hits give low values 0.979 | locus YGL173C, strain kem1, hits give low values 0.971 | locus YGL227W, strain vid30, hits give low values 0.986 | locus YGL240W, strain doc1, hits give low values 0.997 | locus YGL248W, strain PDE1, hits give low values 1.01 | locus YGL253W, strain hxk2, hits give low values 0.963 | locus YGR078C, strain PAC10, hits give low values 1 | locus YGR135W, strain pre9, hits give low values 1.06 | locus YGR229C, strain SMI1, hits give low values 0.999 | locus YGR252W, strain gcn5, hits give low values 1.04 | locus YHR013C, strain ard1, hits give low values 0.967 | locus YHR027C, strain rpn1, hits give low values 0.984 | locus YHR030C, strain SLT2, hits give low values 1.01 and 0.978 | locus YHR079C, strain IRE1 (second series), hits give low values 1.01 | locus YHR079C, strain IRE1, hits give low values 0.993 | locus YHR094C, strain hxt1, hits give low values 1.02 | locus YHR129C, strain ARP1, hits give low values 1.01 | locus YHR142W, strain chs7, hits give low values 0.979 | locus YHR200W, strain rpn10, hits give low values 1.01 | locus YIL066C, strain RNR3, hits give low values 0.998 | locus YIL073C, strain SPO22, hits give low values 1 | locus YIL125W, strain kgd1, hits give low values 1.02 | locus YIR030C, strain dcg1, hits give low values 1.03 | locus YJL092W, strain hpr5, hits give low values 0.954 | locus YJL095W, strain BCK1 (second series), hits give low values 0.97 | locus YJL095W, strain BCK1, hits give low values 1.03 and 0.991 | locus YJL115W, strain asf1, hits give low values 0.982 | locus YJL129C, strain trk1, hits give low values 0.966 | locus YJL134W, strain LCB3, hits give low values 1 | locus YJL154C, strain vps35, hits give low values 0.984 | locus YJL164C, strain tpk1, hits give low values 0.988 | locus YJL166W, strain qcr8, hits give low values 0.996 | locus YJL168C, strain set2, hits give low values 1.04
